SMN2 splice up: SMN2 splice variant enhancement; AID 1458; Potency, µM (series often up to 46.1 µM), inactives show at the highest dose activity change, positive = activation, actives largely listed as activators; HEK293 SMN2-luciferase splicing reporter, luminescence, 30-36 h; 2.8% of 210,000 active; note: % of control where 0% means no effect; nearly all actives have a fitted effect of over 55% in size
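qHTS luciferase splicing reporter: luminescence rises when SMN2 exon 7 is included in transfected HEK293 cells. Compound exposure lasted 30-36 h at 37C, with 4.5 mM final sodium butyrate as control, followed by a ONE-Glo read.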
FLuc modulator: inhibits or activates purified firefly luciferase, miR-21 counter-screen; P08659; purified FLuc, Km substrates, luminescence inhibition; Potency, µM (titrated, usually from 57.5 µM), for the others: at the top dose activity change, negative = inhibition, most hits filed as inhibitors; 6.9% of 360,000 active;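 note: plate controls were vehicle for no effect and reference inhibitor for full effect; nearly all actives have a fitted effect of over 55% in size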
Target sequence (P08659 whole entry, looked up): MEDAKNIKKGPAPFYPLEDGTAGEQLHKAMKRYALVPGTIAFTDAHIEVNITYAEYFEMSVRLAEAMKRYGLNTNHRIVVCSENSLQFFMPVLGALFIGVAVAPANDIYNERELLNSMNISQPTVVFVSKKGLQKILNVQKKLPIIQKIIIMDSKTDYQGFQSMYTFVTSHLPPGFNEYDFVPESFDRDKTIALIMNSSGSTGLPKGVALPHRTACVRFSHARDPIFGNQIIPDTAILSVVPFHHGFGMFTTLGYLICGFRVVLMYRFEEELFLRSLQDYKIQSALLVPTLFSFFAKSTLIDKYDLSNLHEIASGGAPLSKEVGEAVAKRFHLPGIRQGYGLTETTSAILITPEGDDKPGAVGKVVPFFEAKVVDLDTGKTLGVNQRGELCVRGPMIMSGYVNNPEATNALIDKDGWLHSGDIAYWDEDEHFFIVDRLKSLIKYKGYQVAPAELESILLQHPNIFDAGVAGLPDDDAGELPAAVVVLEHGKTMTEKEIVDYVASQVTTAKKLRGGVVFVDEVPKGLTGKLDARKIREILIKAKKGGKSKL
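Purified P. pyralis luciferase, 10 nM final, with Km-level 10 uM D-luciferin and 10 uM ATP in 50 mM Tris acetate pH 7.5, 10 mM Mg acetate, 0.01% Tween-20, 0.05% BSA; 6-point qHTS titration about 60 µM downward; luminescence read.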
ELG1 genotoxic: genotoxicity induction in ELG1-luciferase HEK293T cells. Potency, µM (titrated, usually from 46 µM), for the others: at the highest dose activity change, positive = activation, usual class: activators. 1.3% of 330,000 active. AID 504466. HEK293T ELG1-luciferase reporter, luminescence, 16 h; note: % of control where 0% means no effect; nearly all actives have a fitted effect of over 60% in size
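Quantitative HTS format in 1536-well plates. HEK293T ELG1-luciferase reporter cells receive test compound and are incubated 16 hr at 37 °C, 5% CO2; ONE-Glo added, 30 min room temperature, then luminescence read.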
KinaseGlo FLuc: counter-screen: inhibitors of Kinase-Glo firefly luciferase; Kinase-Glo luciferase, ATP luminescence, 8 min; 0.28% of 200,000 active; Potency, µM (titrated, usually from 38.3 µM), without a hit: at the highest dose activity change, negative = inhibition, most hits filed as inhibitors; note: % is set by controls: 0 for no effect and ±100 for the full control effect; nearly all actives have a fitted effect of over 60% in size
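Inhibition of Kinase-Glo luciferase light generation was assessed at 10 uM ATP in pH 7.2 imidazole buffer, with luminescence measured after eight minutes at ambient temperature.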
Rab9 promoter act: Rab9 promoter activation. 2.8% of 320,000 active. Potency, µM (doses to about 9.22 µM), for the others: at the top dose activation, negative = inhibition, hits mostly activators. Huh7 Rab9 promoter-luciferase reporter, luminescence, 24 h. AID 485297; note: % of control where 0% means no effect; nearly all actives have a fitted effect of over 60% in size
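Cell-based reporter: Huh7 stable for Rab9 promoter-driven luciferase, plated in reduced-serum medium with 10% FBS at 1500 cells/well, compound-treated 24 h at 37 °C, luminescence read after 10 min reagent.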
NPC1 promoter act: activates the NPC1 promoter; Huh7 NPC1 promoter luciferase reporter, 24 h; Potency, µM (highest dose often 9.22 µM), without a hit: at the highest dose activation, most hits filed as activators; 2.4% of 320,000 active; AID 485313; note: % of control where 0% means no effect; nearly all actives have a fitted effect of over 60% in size
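Stable NPC1-promoter luciferase Huh7 line; cpd (DMSO) 24 h, 37 °C, 5% CO2; Amplite luciferase reagent 10 min RT; luminescence readout. qHTS format.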
Numbers without * were called inactive; ? = inconclusive; / = no result given. Rows were chosen to be rich in hits. Some 7.3% of all compounds tested hit in one or more screens of this group. Calls come from the whole dose curve; as a rule, active = well fitted curve in the direction sought with a large enough effect; inconclusive = small, poorly fitted or top-dose-only effect, or another doubt; inactive = no such curve, though single readings can be large; an effect the other way counts as inactive or inconclusive. Potency is the fitted concentration of half-maximal effect.

SMILES	SMN2 splice up	FLuc modulator	ELG1 genotoxic	KinaseGlo FLuc	Rab9 promoter act	NPC1 promoter act
COc1cccc(CNc2ccc3c(c2)ncn3C)c1OC	8%	?	6%	/	23%	4%
S=C(Nc1ccccc1)Nc1ccc(Cl)cc1Cl	26%	27µM*	21µM*	1%	?	3.2µM*
CCn1cc(Cl)c(C(=O)Nc2ccc(OC)c(OC)c2)n1	-42%	15µM*	-7%	-5%	?	26%
Cc1cc(C(=O)Nc2sc3c(c2C#N)CCCCC3)cs1	11µM*	0.95µM*	0.82µM*	-4%	1.1µM*	?
O=C(N/N=C/c1cccnc1)c1sc2ccccc2c1Cl	/	19µM*	8%	/	11%	0%
c1ccc(-c2ccc(C3=Nn4c(nnc4-c4cc(-c5ccccc5)n[nH]4)SC3)cc2)cc1	-10%	4.8µM*	-8%	-6%	-10%	14%
Cc1ccc(C(=O)Nc2ccc(CC(=O)O)cc2)o1	?	?	0%	-11%	-1%	2%
c1ccc(COc2ccc(OCCCN3CCCC3)cc2)cc1	6.3µM*	3.4µM*	?	2%	0.63µM*	1µM*
CCN(CC(=O)NCc1ccc(Cl)cc1)C(=O)NCc1ccc(Cl)cc1	/	1%	-14%	/	4%	-1%
CCOC(=O)NNc1nncc2ccccc12	11%	-8%	-6%	-8%	2%	0%
COc1cccc(C=Nc2ccc(N3CCOCC3)cc2)c1O	/	12µM*	-3%	/	15%	4%
COc1ccc(C)cc1NC(=O)n1ncc2c(C)cccc21	/	7.6µM*	3%	/	28%	25%
Cc1cc(C)cc(NC(=O)CCn2c(=O)c3cccn3c3ccccc32)c1	/	-1%	-9%	/	-24%	-29%
COc1ccc2c(c1)[C@H]1[C@H](CO2)[C@H](c2ccccc2)[C@]2(C)C(=O)Nc3cc(C)ccc3C(=O)N12	/	/	0%	/	/	/
CCN(Cc1ccncc1)C(=O)c1cc(COc2ccc(C)c(C)c2)on1	/	-17%	-1%	/	5%	-3%
Cc1oc2ccc(O)cc2c1C(=O)c1ccc([N+](=O)[O-])cc1	-17%	2%	-6%	3%	-1%	0%
CCC1(CC)Nc2ccccc2C(=O)N1c1ccc(OC)cc1	/	11µM*	?	/	2.5µM*	2µM*
CCC(=O)Nc1ccc2c(c1)ncn2C	8%	-2%	0%	-4%	-4%	-2%
COc1ccc(Cn2c(SCc3ccc(C(=O)NC4CCCCC4)cc3)nc3cccnc32)cc1	/	-2%	/	/	/	/
Cc1ccc(NC(=O)C2CC3CCC2C3)c(Br)c1 (stereo unspecified)	/	17µM*	?	/	?	4µM*
CCc1nc2ccc(C(=O)O)cc2nc1CC	-27%	24µM*	?	-2%	?	?
Brc1ccc(-c2nnc(SCCC3OCCCO3)o2)cc1	26%	15µM*	13%	1%	23%	24%
CC(=O)Nc1ccc(SCc2ncc(-c3ccccc3)o2)cc1	/	13µM*	?	/	0.71µM*	1.4µM*
CC(C)NC(=O)C1CCN(C2CCN(C(=O)c3cc4c(s3)CCCCC4)CC2)CC1	-22%	-8%	-7%	3%	-13%	-5%
CC(=O)Nc1ccc(C(=O)OCCc2ccccc2)cc1	/	12µM*	?	/	18%	17%
O=C(COC(=O)Cc1ccc(Cl)cc1Cl)NC1CC1	/	/	-2%	/	/	/
Cc1ccccc1-c1nnc(-c2cccs2)o1	20µM*	12µM*	?	-11%	?	18%
O=C(O)CC/C(=N\NC(=O)c1ccncc1)c1ccccc1	/	-4%	-5%	/	-9%	-2%

Source: PubChem (National Center for Advancing Translational Sciences (NCATS))
